From PubChem
TRPV1 ag: HTS Assay for Compounds that Act as Agonists of the Vanilloid Receptor 1. Transient receptor potential cation channel subfamily V member 1 (Homo sapiens), Q8NER1. TRPV1-expressing cells, Fluo-8 calcium influx, agonist mode. activation, % at 8.33 µM. hit rate 0.19% among 320,000. AID 540275, 2011; in the data active = activation above about 80%; inconclusive = between about 30% and that limit; note: 0% is about no effect
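TRPV1-expressing cells were cultured overnight at 35.5C and loaded with Fluo-8 calcium dye for 40 to 90 min at room temperature. After a 10 s baseline, compound was added and calcium influx was read kinetically for 3 min (ex 480/em 520 nm).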
TRPV1 PAM: HTS Assay for Compounds that Act as Potentiators of the Vanilloid Receptor 1 | TRPV1-expressing cells, Fluo-8 calcium influx, capsaicin EC20 potentiation | potentiation, % at 8.33 µM | hit rate 0.02% among 320,000 | AID 540277, 2011; in the data active = potentiation above about 80%; inconclusive = between about 30% and that limit; note: 0% is about no effect
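TRPV1-expressing cells were cultured overnight at 35.5C and loaded with Fluo-8 calcium dye for 40 to 90 min at room temperature. After a 10 s baseline, compound was added and calcium influx was read kinetically for 3 min (ex 480/em 520 nm).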
TRPML1 blocker: qHTS for Inhibitors of the Human Mucolipin Transient Receptor Potential 1 (TRPML1). TRPML1-inducible cells, Ca2+ dye fluorescence, FDSS; stronger effect = lower value; inhibition of EC80 agonist-evoked calcium signal. activity change, negative = inhibition, % (no concentration beside the values). hit rate 0.02% among 390,000; in the data active = activity change below about -50%; inconclusive = between about -30% and that limit;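 note: stimulus is agonist 54-4 at its EC80 concentration; % is set by controls: 0 for no effect and ±100 for the full control effect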
Target sequence (Q9GZU1 whole entry, looked up): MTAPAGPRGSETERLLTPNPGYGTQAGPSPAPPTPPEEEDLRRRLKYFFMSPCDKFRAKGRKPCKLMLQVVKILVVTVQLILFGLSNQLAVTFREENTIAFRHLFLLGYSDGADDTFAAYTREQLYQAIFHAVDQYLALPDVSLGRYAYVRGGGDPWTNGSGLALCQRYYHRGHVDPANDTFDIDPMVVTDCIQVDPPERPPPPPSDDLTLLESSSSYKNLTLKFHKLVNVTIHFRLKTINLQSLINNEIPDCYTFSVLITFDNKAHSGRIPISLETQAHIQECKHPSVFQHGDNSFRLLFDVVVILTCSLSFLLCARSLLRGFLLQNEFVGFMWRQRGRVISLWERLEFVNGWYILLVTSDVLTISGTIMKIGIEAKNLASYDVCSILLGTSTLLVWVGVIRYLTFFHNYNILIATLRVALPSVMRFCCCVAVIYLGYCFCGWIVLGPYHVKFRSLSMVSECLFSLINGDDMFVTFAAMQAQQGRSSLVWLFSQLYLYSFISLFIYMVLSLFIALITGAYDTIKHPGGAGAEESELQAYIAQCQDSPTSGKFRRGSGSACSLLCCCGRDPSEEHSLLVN
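TRPML1-DL cells, Tet-induced overnight (~16 h, 37 °C) at 1,500 cells/well, were loaded with Ca8 no-wash dye plus quencher for 45-90 min at room temperature. Compounds were pinned during FDSS kinetic reading; agonist 54-4 at EC80 (4 uM final) then added.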
TRPML1 ag: qHTS for Agonists of the Human Mucolipin Transient Receptor Potential 1 (TRPML1). Mucolipin-1 (Homo sapiens), Q9GZU1. activation, % (no concentration beside the values). TRPML1-expressing cells, Ca2+ dye fluorescence, FDSS. hit rate 0.12% among 410,000; in the data active = activation above about 50%; inconclusive = mostly about 30% to 49%; note: 0% is about no effect
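Cells: TRPML1-DL, 1X Tet inducer, ~16 h at 37 degrees C/5% CO2. Dye: ABD Ca8 no-wash + quencher, 45-90 min RT. Read: 10 s baseline, compound add, 110 s agonist phase; 54-4 EC80 (4uM final), 110 s antagonist phase.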
TRHR enhancer-1: qHTS for Small Molecule Agonists and Allosteric Enhancers of Human TRH Receptor: Primary Screen for Enhancers | AID 493056, 2011 | Thyrotropin-releasing hormone receptor (Homo sapiens), P34981 | enhancement, % at 2 µM | hit rate 0.66% among 360,000 | TRHR cells, fluo-8 calcium fluorescence, EC20 TRH enhancement; in the data active = enhancement above about 30%; note: 0% is about no effect
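TRHR-expressing cells loaded with fluo-8 calcium dye were read kinetically (ex 480/em 530) during compound addition, then stimulated with an EC20 of TRH (10 nM final). Enhancement of the Gq-mediated intracellular calcium response was scored.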
TRHR agonist-1: qHTS for Small Molecule Agonists and Allosteric Enhancers of Human TRH Receptor: Primary Screen for Agonists; Thyrotropin-releasing hormone receptor (Homo sapiens), P34981; TRHR cells, calcium flux fluo-8, FDSS agonist mode; hit rate 0.18% among 360,000; activation, % at 2 µM; in the data active = activation above about 30%; note: 0% is about no effect
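TRHR-expressing cells, plated overnight in medium with 10% serum, were loaded with fluo-8 calcium dye at room temperature. After a 10 s baseline, library compound was pin-added and calcium release was recorded kinetically (ex 480/em 530) as agonist response.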
TRHR enhancer-2: qHTS for Small Molecule Agonists and Allosteric Enhancers of Human TRH Receptor: Confirmation Screen for Enhancers; shares compounds with TRHR enhancer-1; TRH receptor cell assay, enhancer confirmation qHTS; activity change, negative = inhibition, % at 46.1 µM; 970 tested, under 10 active; AID 493076, 2011;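 note: compound effect scored on response to added TRH at EC20 of 10 nM; 0% is about no effect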
TRHR agonist-2: qHTS for Small Molecule Agonists and Allosteric Enhancers of Human TRH Receptor: Confirmation Screen for Agonists; TRHR-expressing cells, agonist activation read-out; Potency, µM (highest dose often 46.1 µM), for inactives: at the highest dose activation, actives largely listed as activators; shares compounds with TRHR enhancer-1; hit rate 8% among 970; note: potency is the fitted concentration of half-maximal effect; 0% is about no effect; nearly all actives have a fitted effect of over 75% in size
Active calls of the source: *; ? = inconclusive; . = no result given. This is a sample that favours compounds with a hit; in the whole collection about 0.99% have one here. Unless noted, calls come from the whole dose curve; as a rule, active = well fitted curve in the direction sought with a large enough effect; inconclusive = small, poorly fitted or top-dose-only effect, or another doubt; inactive = no such curve, though single readings can be large; an effect the other way counts as inactive or inconclusive.

SMILES	TRPV1 ag	TRPV1 PAM	TRPML1 blocker	TRPML1 ag	TRHR enhancer-1	TRHR agonist-1	TRHR enhancer-2	TRHR agonist-2
COc1ccc(C(C[N+](=O)[O-])c2c(-c3ccccc3)cc3ccccn23)cc1 (stereo not given)	-4	6	-9	3	54*	0	-1	4%
Cc1cccc(N2CCN(C(=O)COc3cc4oc(=O)cc(C)c4cc3Cl)CC2)c1C	0	8	-8	1	70*	0	0	0%
O=C(N/N=C/c1cccc(Oc2ccccc2)c1)c1cccc(O)c1	?	-14	13	0	-7	-1	.	.
CN1CC(=O)N/C1=N\C(=O)Nc1ccc(O)cc1	2	-1	-5	3	54*	1	-3	-1%
NC(N)=NCCC[C@H](NC(=O)CNC(=O)c1ccccc1)C(=O)Nc1cc(C(F)(F)F)ccc1Cl	.	.	.	.	1	-2	.	.
Nc1ccc(C(=O)OCC(=O)NC(=O)c2ccccc2)cc1[N+](=O)[O-]	1	-1	2	2	55*	4	-5	6%
CCOc1ccc(C(=O)Nc2ccc(N3CCN(C(C)=O)CC3)cc2)cc1[N+](=O)[O-]	6	8	18	0	-9	1	.	.
Cc1ccc(-c2nnc(SC(C)C(=O)NCc3ccco3)n2C)cc1 (stereo not given)	.	.	.	-1	.	.	.	.
O=c1[nH]c(SCc2ccccc2)ncc1S(=O)(=O)c1ccccc1	.	.	.	0	.	.	.	.
Cc1ccc(C(=O)COC(=O)c2cc(=O)[nH]c3ccccc23)cc1	0	-1	3	3	47*	-1	4	1%
Cc1ccc2c(c1)ncc[n+]2CC(=O)c1ccc(F)cc1	.	.	.	0	.	.	.	.
COc1cc(OC)cc(C(=O)NC(=S)Nc2cccnc2)c1	-3	0	-13	0	2	-1	.	.
CCCCn1nnnc1SCC(=O)Nc1ccc(N(C)C)cc1	-4	?	-1	1	54*	0	-2	1%
Cc1ccc(S(=O)(=O)Nc2cnc3ccccc3c2)cc1	3	?	-6	2	7	1	.	.
Cc1ccc(S(=O)(=O)N2CCN(C)CC2)cc1[N+](=O)[O-]	-5	4	-8	0	-5	1	.	.
O=C(Cn1nnc2ccccc21)C1CC1	1	-15	31	0	47*	0	-3	-1%
O=C(Nc1nnc(SCc2ccc(F)cc2)s1)C1=COCCO1	4	7	17	4	43*	1	-2	2%
Cc1nn(C2CCS(=O)(=O)C2)c(Cl)c1/C=C/C(=O)OCC(=O)N(C)C (stereo not given)	-1	-2	3	2	1	1	.	.
Cc1ccc(NC(=O)C2=CCN(S(=O)(=O)c3ccc(F)cc3)CC2)c(C)c1	?	-14	-19	1	-9	0	.	.
COc1ccc(C(=O)NC2CC2)cc1OC1CCN(C(C)CSC)CC1 (stereo not given)	7	-16	10	0	2	26	-5	5%
COc1cccc(NC(=S)N(Cc2ccccn2)Cc2ccccc2Cl)c1	11	-4	54	3	43*	0	-5	2%
CCCN1C(=O)/C(=C/c2c(NCCCOC(C)C)nc3c(C)cccn3c2=O)SC1=S	2	10	22	9	4	15	.	.
CCOc1ccc2[nH]c(=O)c(CN(Cc3cccs3)Cc3nnnn3C(C)(C)C)cc2c1	20	7	3	0	-4	-1	.	.
Cc1ccc(S(=O)(=O)NC2CC(=O)N(c3ccc4c(c3)OCCO4)C2)cc1 (stereo not given)	2	1	9	0	3	0	.	.
Cn1c(SCCOc2ccccc2)nnc1-c1ccc(NC(=O)CCc2ccccc2)cc1	.	.	.	0	.	.	.	.
SMILES	TRPV1 ag	TRPV1 PAM	TRPML1 blocker	TRPML1 ag	TRHR enhancer-1	TRHR agonist-1	TRHR enhancer-2	TRHR agonist-2
COc1ccc(C(C)=O)cc1COC(=O)Cc1cc(OC)c(OC)c(OC)c1	2	0	-6	-1	-3	29	-4	-1%
Cn1c(=O)[nH]c(=O)c2c1nc(NCc1ccccc1)n2Cc1ccc(F)cc1	0	5	-15	0	48*	-1	5	1%
N#CCCn1cc(CNC2CCC(O)CC2)c2ccccc21 (stereo not given)	5	22	2	0	45*	-2	?	-1%
COc1ccc(OC)c(N=CC2=C(O)CC(C)(C)CC2=O)c1	-2	0	-1	0	6	0	.	.
N#Cc1ccccc1OCc1nnc(-c2ccccc2Br)o1	5	-12	0	2	44*	0	-18	3%
CCOc1ccc(N=C2NC(=O)C(CC(=O)O)S2)cc1 (stereo not given)	4	4	1	1	53*	1	-11	-1%
O=C1c2cccc3cc(Br)cc(c23)C(=O)N1Nc1ccc(Br)cc1	-3	8	-1	1	7	-1	.	.
O=C(O)c1cccc(-c2ccc(/C=c3/sc4nc5ccccc5n4c3=O)o2)c1	.	.	-3	23	-5	30	-7	?
CCN(CC)C(=O)c1cc2c(=O)c3cc(Cl)ccc3oc2nc1C	-3	-9	-8	-1	73*	-2	0	-1%
CNC(=O)C1CCC(=O)N1Cc1ccccc1Cl (stereo not given)	5	-1	-3	0	-3	0	.	.
CCN(CC)c1ccc(/C=C2\SC(N)=NC2=O)cc1	12	10	0	8	27	29	1	?
O=C(Cn1cncn1)c1ccccc1Br	-3	-9	7	1	44*	0	-1	1%
CCc1cc(-c2n[nH]c(C)c2-c2nc(C)cs2)c(O)cc1OC	1	-2	-4	3	45*	1	?	2%
Cc1ccc(-c2csc3ncnc(N4CCN(Cc5ccccc5)CC4)c23)cc1	5	-1	.	.	54*	0	-3	-1%
